{"source": "PubChem BioAssay (Tox21)", "note": "Inconclusive results are not listed. The source made the active and inactive calls. Calls follow the shape of the dose curve; as a rule, active = well fitted cell-killing curve with a large enough effect in the repeat runs; inconclusive = weak or mixed curves, or effect the other way; inactive = no such curve, though single readings can be large or run the other way. % is scaled to controls: 0 for no effect and ±100 for the full control effect; potency is read from the fitted curve at half-maximal effect."}
{"assay": "Caspase-3/7 induction in CHO-K1 cells by small molecules, qHTS cell viability counter screen (AID 1346979); also: nearly all actives have a fitted effect of over 35% in size", "conditions": "CellTiter-Fluor fluorescence, 17 h; series mostly up to 92.4 µM; activity change, negative = cytotoxicity: at the top concentration", "source_text": "National Center for Advancing Translational Sciences [NCATS]\nNIH Chemical Genomics Center [NCGC]\nU.S. Environmental Protection Agency [EPA]\nNational Institutes of Environmental Health Sciences [NIEHS]\nNational Toxicology Program [NTP]\nU.S. Food and Drug Administration [FDA]\nApoptosis is a process of programmed cell death and plays a central role in the development of multicellular organisms. It is a highly regulated process and induces cell death by activating caspases, which are the members of cysteine aspartic acid-specific protease (caspase) family. Caspases involved in apoptosis are classified by their mechanism of action as initiator caspases (caspase-2, -8, -9 and -10) and executioner caspases (caspase-3, -6, and -7). Inhibition of apoptosis results in number of cancers, autoimmune diseases, inflammatory diseases and viral infection. To identify small molecule compounds that induce apoptosis, a homogeneous, luminescent Caspase-Glo 3/7 assay was used. Wild type CHO-K1 cells were used to screen Tox21 libraries for identifying caspase-3/7 activity inducers. Also cytotoxicity of the compounds was tested in parallel by measuring the cell viability using CellTiter-Fluor assay system in the same wells.\nTox21 Assay Protocol Summary:\nCHO-K1 cells were dispensed at 1,500 per well in 5uL of culture medium into white solid bottom 1536-well plates (Corning Life Sciences, Corning, NY) using a Multidrop Combi (Thermo Scientific, Waltham, MA) dispenser. The assay plates were incubated at 37 C and 5% CO2 for 5hr, and then 23nL of compounds dissolved in DMSO and positive control were transferred using a Pintool station (Wako, San Diego, CA). The assay plates were incubated at 37C and 5% CO2 for 17hr. For cytotoxicity read, after 16hr incubation at 37C, 1uL CellTiter-Fluor reagent (Promega Corporation, Madison, WI) was added to each well of the assay plates using Flying Reagent Dispenser (FRD, Aurora Discovery, San Diego, CA). After 1hr incubation at 37C and 5% CO2, the fluorescence signal was quantified using a ViewLux plate reader (PerkinElmer, Shelton, CT)."}
{"smiles": "CCCCOCCOC(=O)COc1nc(Cl)c(Cl)cc1Cl", "activity change, negative = cytotoxicity": "7.86% (inactive)"}
{"smiles": "OCCC(F)(F)C(F)(F)C(F)(F)C(F)(F)C(F)(F)C(F)(F)C(F)(F)C(F)(F)F", "activity change, negative = cytotoxicity": "-0.285% (inactive)"}
{"smiles": "C=Cc1ccccn1", "activity change, negative = cytotoxicity": "0.712% (inactive)"}
{"smiles": "CC(C)NCC(O)COc1cccc2[nH]ccc12", "note": "(stereo not given)", "activity change, negative = cytotoxicity": "2.11% [at 42.5 µM] (inactive)"}
{"smiles": "O=C(/N=N/C(=O)OCc1ccccc1)OCc1ccccc1", "activity change, negative = cytotoxicity": "-1.93% (inactive)"}
{"smiles": "N[C@@H](CCC(=O)N[C@@H](CS)C(=O)NCC(=O)O)C(=O)O", "activity change, negative = cytotoxicity": "5.61% [at 19 µM] (inactive)"}
{"smiles": "Brc1ccc(-c2ccccc2)cc1", "activity change, negative = cytotoxicity": "2.05% (inactive)"}
{"smiles": "CC(=O)N[C@@H](CCC(=O)O)C(=O)O", "activity change, negative = cytotoxicity": "5.84% [at 42.5 µM] (inactive)"}
{"smiles": "CC(C)=CCOC(=O)c1ccccc1", "activity change, negative = cytotoxicity": "2.33% (inactive)"}
{"smiles": "CC(N)C(=O)OC(C)(C)Cc1ccc(Cl)cc1", "note": "(stereo not given)", "activity change, negative = cytotoxicity": "0.311% [at 42.5 µM] (inactive)"}
{"smiles": "FC(F)(F)c1ccccc1-n1ccnc1", "activity change, negative = cytotoxicity": "0.134% [at 42.5 µM] (inactive)"}
{"smiles": "CCCCCCCCCCCCCC", "activity change, negative = cytotoxicity": "1.13% (inactive)"}
{"smiles": "CCCOC(=O)C(C)O", "note": "(stereo not given)", "activity change, negative = cytotoxicity": "5.34% (inactive)"}
{"smiles": "OCCN(CCO)c1cccc(Cl)c1", "activity change, negative = cytotoxicity": "-0.283% (inactive)"}
{"smiles": "COc1ccc2c(c1OC)C(=O)O[C@@H]2[C@H]1c2c(cc3c(c2OC)OCO3)CCN1C", "Potency": "13.3 µM (active)"}
{"smiles": "O=P(O)(O)OP(=O)(O)O", "activity change, negative = cytotoxicity": "2% (inactive)"}
{"smiles": "CCc1ccc(C=O)cc1", "activity change, negative = cytotoxicity": "7.24% (inactive)"}
{"smiles": "Nc1cccc(O)c1", "activity change, negative = cytotoxicity": "-0.258% (inactive)"}
{"smiles": "COc1ccc(OC)c(Cl)c1", "activity change, negative = cytotoxicity": "5.54% (inactive)"}
{"smiles": "CC1=C(C(=O)O)N2C(=O)[C@@H](NC(=O)[C@H](N)c3ccc(O)cc3)[C@H]2SC1", "activity change, negative = cytotoxicity": "-2.89% [at 42.5 µM] (inactive)"}
{"smiles": "CCCCCCCCCC(C)=O", "activity change, negative = cytotoxicity": "-2.44% (inactive)"}
{"smiles": "NS(=O)(=O)c1cc2c(cc1Cl)CN(C1CCCCC1)C2=O", "activity change, negative = cytotoxicity": "3.02% [at 42.5 µM] (inactive)"}
{"smiles": "CCCCOC(=O)c1ccccc1", "activity change, negative = cytotoxicity": "8.28% (inactive)"}
{"smiles": "O=C(c1ccc(O)cc1)c1ccc(O)c(O)c1O", "Potency": "61.4 µM (active)"}
{"smiles": "CCCN1C[C@H](CSC)C[C@@H]2c3cccc4[nH]cc(c34)C[C@H]21", "activity change, negative = cytotoxicity": "-14% [at 42.5 µM] (inactive)"}
{"smiles": "O=S(O)(O)=S", "activity change, negative = cytotoxicity": "4.08% [at 8.39 µM] (inactive)"}
{"smiles": "COP(=O)(OC)OC(c1ccc(Cl)cc1)P(=O)(OC)OC", "note": "(stereo not given)", "activity change, negative = cytotoxicity": "10.5% [at 42.5 µM] (inactive)"}
{"smiles": "Cc1cc(Cl)c(C)cc1Cl", "activity change, negative = cytotoxicity": "7% (inactive)"}
{"smiles": "O=C(O)c1cc(Br)c(O)c(Br)c1", "activity change, negative = cytotoxicity": "-0.513% (inactive)"}
{"smiles": "CN(C)C(=O)CNC(=O)Cc1ccccc1", "activity change, negative = cytotoxicity": "7.21% [at 42.5 µM] (inactive)"}
{"smiles": "COc1ccc(-c2cc(=O)c3c(O)cc(O[C@@H]4O[C@H](CO[C@@H]5O[C@@H](C)[C@H](O)[C@@H](O)[C@H]5O)[C@@H](O)[C@H](O)[C@H]4O)cc3o2)cc1O", "activity change, negative = cytotoxicity": "-0.759% [at 42.5 µM] (inactive)"}
{"smiles": "C#CC(C)N(C)C(=O)Nc1ccc(Cl)cc1", "note": "(stereo not given)", "activity change, negative = cytotoxicity": "-9.2% (inactive)"}
{"smiles": "CC(CO)c1ccccc1", "note": "(stereo not given)", "activity change, negative = cytotoxicity": "3.98% (inactive)"}
{"smiles": "CN(C)CCOCCO", "activity change, negative = cytotoxicity": "-0.161% (inactive)"}
{"smiles": "CCCCCOC(=O)CCC", "activity change, negative = cytotoxicity": "-14.4% (inactive)"}
{"smiles": "CC(=C(CCOC(=O)C(C)C)SSC(CCOC(=O)C(C)C)=C(C)N(C=O)Cc1cnc(C)nc1N)N(C=O)Cc1cnc(C)nc1N", "activity change, negative = cytotoxicity": "-3.81% [at 42.5 µM] (inactive)"}
{"smiles": "Oc1ccccc1-c1nnco1", "activity change, negative = cytotoxicity": "11.3% [at 42.5 µM] (inactive)"}
{"smiles": "CC(=O)Nc1ccc(S(=O)(=O)Cl)cc1", "activity change, negative = cytotoxicity": "2.12% (inactive)"}
{"smiles": "CC(C)(C)c1n[nH]c(=S)n(N)c1=O", "activity change, negative = cytotoxicity": "12.2% (inactive)"}
{"smiles": "CC[C@H](C)C(=O)O[C@H]1C[C@H](O)C=C2C=C[C@H](C)[C@H](CC[C@@H](O)C[C@@H](O)CC(=O)O)[C@H]21", "activity change, negative = cytotoxicity": "6.09% (inactive)"}
